Source: PubChem BioAssay (NCATS)
Inconclusive results are not listed. Where a call stands in place of a potency, no number is given. Activity calls are given as the source filed them. The call rests on the fitted dose curve; in most records, active means well fitted inhibition curve with a large enough effect; inconclusive means small, poorly fitted or top-dose-only effect; inactive means flat fitted curve, though single readings scatter.

Assays:
Experiment in all cases: qHTS profiling for inhibitors of Plasmodium falciparum proliferation (AID 504749); further: nearly all actives have a fitted effect of over 60% in size
Settings in all cases: P. falciparum in erythrocytes, SYBR Green DNA, 72 h; series mostly up to 28.7 µM
CP215 = tested on: CP215
Method in brief: (§1)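 SYBR Green fluorescence (ex 485 nm, em 535 nm) reports parasite DNA after 72 h compound exposure of infected red cells at 0.3% parasitemia, 2.5% hematocrit; signal normalized to 0.29 uM artemisinin and vehicle wells.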

CP217 = tested on: CP217
Method in brief: as §1

CP237 = tested on: CP237
Method in brief: as §1

CP238 = tested on: CP238
Method in brief: as §1

CP247 = tested on: CP247
Method in brief: as §1

CP250 = tested on: CP250
Method in brief: as §1

CP252 = tested on: CP252
Method in brief: as §1

CP256 = tested on: CP256
Method in brief: as §1

CP260 = tested on: CP260
Method in brief: as §1

CP262 = tested on: CP262
Method in brief: as §1
Potency means the concentration at half of the fitted maximal effect.

SMILES | Potency (CP215) | Potency (CP217) | Potency (CP237) | Potency (CP238) | Potency (CP247) | Potency (CP250) | Potency (CP252) | Potency (CP256) | Potency (CP260) | Potency (CP262)
O=C1CCCCC1CN1CCCCC1 (centres undefined) | inactive | inactive | inactive | inactive | inactive | inactive | inactive | inactive | inactive | inactive
CC(=O)OC1CN2CCC1CC2 (centres undefined) | inactive | inactive | inactive | inactive | inactive | inactive | inactive | inactive | inactive | inactive
CC[N+](C)(CC)CCOC(=O)C(O)(c1ccccc1)c1ccccc1 | inactive | inactive | inactive | inactive | inactive | inactive | inactive | inactive | inactive | inactive
C/C(=C\c1csc(C)n1)[C@@H]1C[C@@H]2O[C@]2(C)CCC[C@H](C)[C@H](O)[C@@H](C)C(=O)C(C)(C)[C@@H](O)CC(=O)O1 | 3.8 nM (active) | 4 nM (active) | 1.6 nM (active) | 3.2 nM (active) | 2.8 nM (active) | 7.1 nM (active) | 3.5 nM (active) | 2.2 nM (active) | 2.2 nM (active) | 
O=P(O)(O)C(Cl)(Cl)P(=O)(O)O | inactive | inactive | inactive | inactive | inactive | inactive | inactive | inactive | inactive | inactive
CC(C)CCON=O | inactive | inactive | inactive | inactive | inactive | inactive | inactive | inactive | inactive | inactive
C=CCN(C1=NCCN1)c1c(Cl)cccc1Cl | inactive | inactive | inactive | inactive | inactive | inactive | inactive | inactive | inactive | inactive
O=C1CN(O)C(c2ccccc2)=c2cc(Cl)ccc2=N1 | inactive | inactive | inactive | inactive | inactive | inactive | inactive | inactive | inactive | inactive
O[C@H]1[C@H]2[C@H](O)CCCN2C[C@H]1O | inactive | inactive | inactive | inactive | inactive | inactive | inactive | inactive | inactive | inactive
Cn1sc(Cl)cc1=O | inactive | inactive | inactive | inactive | inactive | inactive | inactive | inactive | inactive | inactive
CCC(N)Cc1c[nH]c2ccccc12 (centres undefined) | inactive | inactive | inactive | inactive | inactive | inactive | inactive | inactive | inactive | inactive
CCON=O | inactive | inactive | inactive | inactive | inactive | inactive | inactive | inactive | inactive | inactive
CC(N)Cc1ccc(O)cc1 (centres undefined) | inactive | inactive | inactive | inactive | inactive | inactive | inactive | inactive | inactive | inactive
O=c1[nH]cc(N(CCCl)CCCl)c(=O)[nH]1 | inactive | inactive | inactive | inactive | inactive | inactive | inactive | inactive | inactive | inactive
CCC1(CC)C(=O)NC(=O)N(C)C1=O | inactive | inactive | inactive | inactive | inactive | inactive | inactive | inactive | inactive | inactive
CCC(=O)O[C@@](Cc1ccccc1)(c1ccccc1)[C@@H](C)CN(C)C | inactive | inactive | inactive | inactive | inactive | inactive | inactive | inactive | inactive | inactive
c1ccc2sc(SNC3CCCCC3)nc2c1 | inactive | inactive | inactive | inactive | inactive | inactive | inactive | inactive | inactive | inactive
[O]=[Cd] | inactive | inactive | inactive | inactive | inactive | inactive | inactive | inactive | inactive | inactive
S=C=S | inactive | inactive | inactive | inactive | inactive | inactive | inactive | inactive | inactive | inactive
CC(C)(O)C1C2OC(=O)C1C1(O)CC3OC34C(=O)OC2C14C (centres undefined) | inactive | inactive | inactive | inactive | inactive | inactive | inactive | inactive | inactive | inactive
ClC=C(Cl)Cl | inactive | inactive | inactive | inactive | inactive | inactive | inactive | inactive | inactive | inactive
Oc1cc(Cl)c(Cl)cc1Cl | inactive | inactive | inactive | inactive | inactive | inactive | inactive | inactive | inactive | inactive
